Common to all, as to assay: DAPPL (digital affinity profiling via proximity ligation, sequencing); 10 mM Tris-HCl pH 7.5, 50 mM NaCl, 1 mM DTT, 4% glycerol, room temperature, 30 min; GST-TFs on glutathione beads, 16-mer random dsDNA library, 0.1% formaldehyde crosslink after washing; high values mean tight binding
One experiment deals with T1, FLI1 (Homo sapiens, UniProt Q01543 1-452).
T1 sequence: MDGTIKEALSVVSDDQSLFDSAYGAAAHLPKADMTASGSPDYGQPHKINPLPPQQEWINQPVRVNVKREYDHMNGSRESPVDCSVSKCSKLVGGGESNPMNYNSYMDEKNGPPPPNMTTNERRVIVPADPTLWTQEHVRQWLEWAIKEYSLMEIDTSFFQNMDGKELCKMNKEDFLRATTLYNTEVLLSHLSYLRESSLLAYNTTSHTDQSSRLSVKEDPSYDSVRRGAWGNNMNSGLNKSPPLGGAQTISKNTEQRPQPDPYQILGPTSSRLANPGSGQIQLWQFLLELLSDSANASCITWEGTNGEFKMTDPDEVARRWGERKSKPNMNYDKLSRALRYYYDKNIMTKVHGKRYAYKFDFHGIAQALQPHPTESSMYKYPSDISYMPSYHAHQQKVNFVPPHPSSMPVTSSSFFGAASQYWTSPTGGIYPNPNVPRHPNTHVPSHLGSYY
Conditions: protein: recombinant; tags: N-terminal GST; dsDNA, one strand shown. Summed up:
(§1)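 In yeast, human transcription factors were expressed with a GST fusion, then pulled down on glutathione beads and given DNA barcodes. Pooled with a tag-only sample, they were exposed to 200 nmole of a 16-mer random double-stranded DNA library (Tris/NaCl/DTT/glycerol buffer, room temperature, 30 min), washed, crosslinked with 0.1% formaldehyde, proximity-ligated using BsaI/T4 ligase for 1 h at 37 °C, PCR-amplified and read on an Illumina NextSeq500. Each hexamer's frequency of reads for a factor, divided by the matching frequency for the tag-only sample, gives the binding signal.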

For the next experiment, the target named is T2, ELK1 (Homo sapiens, UniProt P19419 1-428).
T2 sequence: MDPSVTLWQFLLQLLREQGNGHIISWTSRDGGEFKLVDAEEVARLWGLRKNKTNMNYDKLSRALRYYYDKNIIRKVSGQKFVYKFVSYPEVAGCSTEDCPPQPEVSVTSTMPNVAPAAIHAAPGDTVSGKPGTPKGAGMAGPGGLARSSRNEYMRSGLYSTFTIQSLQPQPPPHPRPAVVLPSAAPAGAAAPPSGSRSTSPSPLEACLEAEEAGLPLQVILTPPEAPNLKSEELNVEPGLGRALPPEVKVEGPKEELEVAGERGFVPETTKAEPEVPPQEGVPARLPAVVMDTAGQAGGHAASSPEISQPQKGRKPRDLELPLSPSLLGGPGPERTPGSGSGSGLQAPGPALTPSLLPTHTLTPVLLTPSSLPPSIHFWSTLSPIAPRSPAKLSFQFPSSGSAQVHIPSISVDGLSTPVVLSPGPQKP
Conditions: protein: recombinant; tags: N-terminal GST; dsDNA, one strand shown. The procedure, abridged: as §1

In the next experiment the target is T3, GABPA (Homo sapiens, UniProt Q06546 1-454).
T3 sequence: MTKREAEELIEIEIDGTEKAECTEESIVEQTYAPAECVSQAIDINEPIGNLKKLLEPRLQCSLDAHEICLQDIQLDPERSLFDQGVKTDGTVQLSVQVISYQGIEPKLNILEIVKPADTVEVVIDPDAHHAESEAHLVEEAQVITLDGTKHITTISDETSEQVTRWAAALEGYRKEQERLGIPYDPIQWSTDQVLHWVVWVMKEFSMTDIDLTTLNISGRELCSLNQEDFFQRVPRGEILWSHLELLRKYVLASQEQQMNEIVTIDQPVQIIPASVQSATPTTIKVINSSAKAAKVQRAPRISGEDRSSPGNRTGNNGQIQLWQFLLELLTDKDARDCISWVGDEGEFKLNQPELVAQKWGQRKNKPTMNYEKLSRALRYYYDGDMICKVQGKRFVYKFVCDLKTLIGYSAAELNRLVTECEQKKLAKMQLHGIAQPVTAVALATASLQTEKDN
To be noted: protein: recombinant; tags: N-terminal GST; dsDNA, one strand shown. Summed up: as §1

In the next experiment the target is T4, ERG (Homo sapiens, UniProt P11308 1-479).
T4 sequence: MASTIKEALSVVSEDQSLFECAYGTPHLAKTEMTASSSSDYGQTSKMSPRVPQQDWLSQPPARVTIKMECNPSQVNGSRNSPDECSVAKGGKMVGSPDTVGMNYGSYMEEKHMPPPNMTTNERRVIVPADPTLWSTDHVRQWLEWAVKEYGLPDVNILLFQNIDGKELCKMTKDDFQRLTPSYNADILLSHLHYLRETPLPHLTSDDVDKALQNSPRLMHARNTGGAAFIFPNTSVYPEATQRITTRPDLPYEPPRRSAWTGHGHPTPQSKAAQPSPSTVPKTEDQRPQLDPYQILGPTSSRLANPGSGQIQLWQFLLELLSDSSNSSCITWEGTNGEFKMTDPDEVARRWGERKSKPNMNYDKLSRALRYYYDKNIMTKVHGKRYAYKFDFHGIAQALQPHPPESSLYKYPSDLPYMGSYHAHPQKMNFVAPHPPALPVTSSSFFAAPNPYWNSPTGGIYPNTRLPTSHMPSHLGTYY
To be noted: protein: recombinant; tags: N-terminal GST; dsDNA, one strand shown. The procedure, abridged:
as §1

The target in a further experiment is ELF1 (Homo sapiens, UniProt P32519 1-619). Conditions: protein: recombinant; tags: N-terminal GST; dsDNA, one strand shown. The procedure, abridged:
as §1

A further experiment concerns the target T5, EHF (Homo sapiens, UniProt Q9NZC4 1-300).
T5 sequence: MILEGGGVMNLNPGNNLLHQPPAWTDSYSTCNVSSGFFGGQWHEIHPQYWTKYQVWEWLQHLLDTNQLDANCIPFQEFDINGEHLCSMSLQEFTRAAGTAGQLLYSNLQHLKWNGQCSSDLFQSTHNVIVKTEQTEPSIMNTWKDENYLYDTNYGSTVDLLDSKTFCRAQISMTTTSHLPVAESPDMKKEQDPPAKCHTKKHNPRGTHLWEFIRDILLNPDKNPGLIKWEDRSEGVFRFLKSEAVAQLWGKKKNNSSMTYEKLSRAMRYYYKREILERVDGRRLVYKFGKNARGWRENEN
To be noted: protein: recombinant; tags: N-terminal GST; dsDNA, one strand shown. Summed up:
as §1

In another experiment the target is SPI1 (Homo sapiens, UniProt P17947 1-270). To be noted: protein: recombinant; tags: N-terminal GST; dsDNA, one strand shown. The procedure, abridged:
as §1

In a further experiment the target is SPIB (Homo sapiens, UniProt Q01892 1-262). Conditions: protein: recombinant; tags: N-terminal GST; dsDNA, one strand shown. The procedure, abridged:
as §1

A further experiment concerns the target T6, ELK3 (Homo sapiens, UniProt P41970 1-407).
T6 sequence: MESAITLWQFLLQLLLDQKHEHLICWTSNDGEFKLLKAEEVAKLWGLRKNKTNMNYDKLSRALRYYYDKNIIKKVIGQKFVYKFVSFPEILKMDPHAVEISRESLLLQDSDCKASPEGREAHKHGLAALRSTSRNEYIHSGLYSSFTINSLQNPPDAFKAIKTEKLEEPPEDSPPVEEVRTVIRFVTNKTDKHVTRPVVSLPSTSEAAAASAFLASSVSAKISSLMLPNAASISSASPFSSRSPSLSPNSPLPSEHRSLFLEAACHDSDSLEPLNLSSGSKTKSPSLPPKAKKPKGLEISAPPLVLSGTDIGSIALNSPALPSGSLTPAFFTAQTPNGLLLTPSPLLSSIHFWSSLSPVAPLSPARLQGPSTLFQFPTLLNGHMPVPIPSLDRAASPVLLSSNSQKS
To be noted: protein: recombinant; tags: N-terminal GST; dsDNA, one strand shown. The procedure, abridged:
as §1

The target of the next experiment is T7, FEV (Homo sapiens, UniProt Q99581 1-238).
T7 sequence: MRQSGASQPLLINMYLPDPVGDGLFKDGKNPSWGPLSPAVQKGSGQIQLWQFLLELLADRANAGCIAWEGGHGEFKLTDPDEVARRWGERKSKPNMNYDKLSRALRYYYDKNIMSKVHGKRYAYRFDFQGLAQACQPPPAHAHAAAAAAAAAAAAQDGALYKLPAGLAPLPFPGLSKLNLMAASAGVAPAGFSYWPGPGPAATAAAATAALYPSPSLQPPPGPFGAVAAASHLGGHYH
Conditions: protein: recombinant; tags: N-terminal GST; dsDNA, one strand shown. Summed up: as §1

The next experiment has as its target ETV5 (Homo sapiens, UniProt P41161 1-510). To be noted: protein: recombinant; tags: N-terminal GST; dsDNA, one strand shown. The procedure, abridged: as §1
In another experiment the target is HSF1 (Homo sapiens, UniProt Q00613 1-529). To be noted: protein: recombinant; tags: N-terminal GST; chain copies: 3; dsDNA, one strand shown. Summed up:
as §1

A further experiment deals with T8, SPIC (Homo sapiens, UniProt Q8N5J4 1-248).
T8 sequence: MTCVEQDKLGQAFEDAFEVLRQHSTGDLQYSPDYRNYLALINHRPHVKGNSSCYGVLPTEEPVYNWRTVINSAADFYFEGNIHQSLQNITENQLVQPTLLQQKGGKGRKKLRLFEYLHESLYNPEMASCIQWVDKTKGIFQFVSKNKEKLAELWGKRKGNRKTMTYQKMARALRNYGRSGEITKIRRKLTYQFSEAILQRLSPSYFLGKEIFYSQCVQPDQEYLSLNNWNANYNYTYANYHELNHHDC
To be noted: protein: recombinant; tags: N-terminal GST; dsDNA, one strand shown. Summed up:
as §1

For another experiment, the target named is ELF4 (Homo sapiens, UniProt Q99607 1-663). Conditions: protein: recombinant; tags: N-terminal GST; dsDNA, one strand shown. Summed up:
as §1

In the next experiment the target is T9, ELK4 (Homo sapiens, UniProt P28324-2 1-405).
T9 sequence: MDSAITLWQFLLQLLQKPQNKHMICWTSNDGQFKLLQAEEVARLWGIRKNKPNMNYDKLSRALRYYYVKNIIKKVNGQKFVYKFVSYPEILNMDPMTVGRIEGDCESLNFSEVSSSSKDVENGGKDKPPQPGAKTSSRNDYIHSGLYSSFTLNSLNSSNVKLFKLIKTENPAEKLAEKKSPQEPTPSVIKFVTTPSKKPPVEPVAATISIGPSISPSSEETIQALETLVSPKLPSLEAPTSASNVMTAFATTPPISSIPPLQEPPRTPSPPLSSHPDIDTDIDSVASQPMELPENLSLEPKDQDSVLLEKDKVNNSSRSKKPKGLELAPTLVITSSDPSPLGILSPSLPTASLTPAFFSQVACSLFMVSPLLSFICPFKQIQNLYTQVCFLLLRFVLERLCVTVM
To be noted: protein: recombinant; tags: N-terminal GST; dsDNA, one strand shown. The procedure, abridged: as §1

The target of the next experiment is T10, ETV2 (Homo sapiens, UniProt O00321 1-342).
T10 sequence: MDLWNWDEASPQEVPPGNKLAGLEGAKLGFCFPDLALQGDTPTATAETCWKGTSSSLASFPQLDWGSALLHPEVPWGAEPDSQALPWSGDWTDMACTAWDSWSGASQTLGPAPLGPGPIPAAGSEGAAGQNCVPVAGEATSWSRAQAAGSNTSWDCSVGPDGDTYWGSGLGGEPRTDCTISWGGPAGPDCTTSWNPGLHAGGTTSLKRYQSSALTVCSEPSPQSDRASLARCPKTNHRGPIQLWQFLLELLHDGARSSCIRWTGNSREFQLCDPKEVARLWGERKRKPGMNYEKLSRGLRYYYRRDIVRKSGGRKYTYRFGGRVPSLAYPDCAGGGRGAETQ
Conditions: protein: recombinant; tags: N-terminal GST; dsDNA, one strand shown. Summed up: as §1

For another experiment, the target named is T11, ELF3 (Homo sapiens, UniProt P78545 1-371).
T11 sequence: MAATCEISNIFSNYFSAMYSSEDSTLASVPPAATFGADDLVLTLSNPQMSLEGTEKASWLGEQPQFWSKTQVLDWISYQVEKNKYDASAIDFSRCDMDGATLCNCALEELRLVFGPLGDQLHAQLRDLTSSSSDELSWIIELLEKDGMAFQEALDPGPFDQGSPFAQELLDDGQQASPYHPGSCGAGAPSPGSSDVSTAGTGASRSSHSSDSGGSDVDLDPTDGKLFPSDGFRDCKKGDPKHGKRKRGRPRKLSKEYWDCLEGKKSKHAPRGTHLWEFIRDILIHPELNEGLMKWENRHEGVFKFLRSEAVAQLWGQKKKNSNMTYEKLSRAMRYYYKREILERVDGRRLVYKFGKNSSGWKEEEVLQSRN
Conditions: protein: recombinant; tags: N-terminal GST; dsDNA, one strand shown. The procedure, abridged:
as §1

For another experiment, the target named is CRX (Homo sapiens, UniProt O43186 1-299). To be noted: protein: recombinant; tags: N-terminal GST; dsDNA, one strand shown. The procedure, abridged: as §1
In the next experiment the target is ETV1 (Homo sapiens, UniProt P50549 1-477). To be noted: protein: recombinant; tags: N-terminal GST; dsDNA, one strand shown. The procedure, abridged: as §1
ETV1, sequence (P50549 whole entry): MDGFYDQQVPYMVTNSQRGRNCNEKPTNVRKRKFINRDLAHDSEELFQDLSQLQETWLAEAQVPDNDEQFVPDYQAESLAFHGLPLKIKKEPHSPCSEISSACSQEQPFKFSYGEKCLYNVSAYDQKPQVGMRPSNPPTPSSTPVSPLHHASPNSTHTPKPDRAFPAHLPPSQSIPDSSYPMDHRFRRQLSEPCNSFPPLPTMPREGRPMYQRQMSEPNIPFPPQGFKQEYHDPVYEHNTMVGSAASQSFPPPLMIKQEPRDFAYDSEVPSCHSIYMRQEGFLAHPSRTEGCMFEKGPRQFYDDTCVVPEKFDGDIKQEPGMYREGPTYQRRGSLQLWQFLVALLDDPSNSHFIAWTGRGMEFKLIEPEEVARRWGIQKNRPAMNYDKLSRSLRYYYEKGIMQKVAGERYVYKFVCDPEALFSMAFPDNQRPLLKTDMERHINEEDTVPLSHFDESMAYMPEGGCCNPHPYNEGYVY

HSF1, sequence (Q00613 whole entry): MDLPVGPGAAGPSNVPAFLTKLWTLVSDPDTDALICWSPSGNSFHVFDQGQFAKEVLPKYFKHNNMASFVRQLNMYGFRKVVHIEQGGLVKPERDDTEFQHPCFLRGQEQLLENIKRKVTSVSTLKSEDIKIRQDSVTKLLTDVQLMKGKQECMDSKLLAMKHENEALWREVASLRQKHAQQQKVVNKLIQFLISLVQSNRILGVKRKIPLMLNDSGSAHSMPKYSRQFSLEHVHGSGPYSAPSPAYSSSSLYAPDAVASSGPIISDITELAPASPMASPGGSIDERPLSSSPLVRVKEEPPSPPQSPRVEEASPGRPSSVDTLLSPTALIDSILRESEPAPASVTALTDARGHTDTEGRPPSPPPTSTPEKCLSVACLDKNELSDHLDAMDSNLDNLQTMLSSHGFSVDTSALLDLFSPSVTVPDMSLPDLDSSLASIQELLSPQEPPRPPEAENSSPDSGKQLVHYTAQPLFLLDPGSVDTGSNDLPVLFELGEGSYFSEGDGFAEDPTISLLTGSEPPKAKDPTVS
ELF4, sequence (Q99607 whole entry): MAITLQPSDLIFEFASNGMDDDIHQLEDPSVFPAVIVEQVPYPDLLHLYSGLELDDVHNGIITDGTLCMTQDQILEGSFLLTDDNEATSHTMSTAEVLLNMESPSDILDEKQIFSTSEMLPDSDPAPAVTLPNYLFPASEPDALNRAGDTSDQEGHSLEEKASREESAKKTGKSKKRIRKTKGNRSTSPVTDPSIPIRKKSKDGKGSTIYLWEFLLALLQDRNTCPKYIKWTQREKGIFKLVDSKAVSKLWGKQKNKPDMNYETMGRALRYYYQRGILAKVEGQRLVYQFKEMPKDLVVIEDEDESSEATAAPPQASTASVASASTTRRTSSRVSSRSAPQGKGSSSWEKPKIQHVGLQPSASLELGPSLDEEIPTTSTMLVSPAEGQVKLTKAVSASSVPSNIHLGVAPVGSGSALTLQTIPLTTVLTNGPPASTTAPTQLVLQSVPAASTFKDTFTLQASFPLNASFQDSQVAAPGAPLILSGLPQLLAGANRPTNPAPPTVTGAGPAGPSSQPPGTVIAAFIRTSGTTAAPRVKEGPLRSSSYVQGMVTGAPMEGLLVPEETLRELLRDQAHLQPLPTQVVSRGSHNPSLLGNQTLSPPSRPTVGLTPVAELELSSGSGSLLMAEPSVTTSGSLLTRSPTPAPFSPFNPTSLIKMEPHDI
SPIB, sequence (Q01892 whole entry): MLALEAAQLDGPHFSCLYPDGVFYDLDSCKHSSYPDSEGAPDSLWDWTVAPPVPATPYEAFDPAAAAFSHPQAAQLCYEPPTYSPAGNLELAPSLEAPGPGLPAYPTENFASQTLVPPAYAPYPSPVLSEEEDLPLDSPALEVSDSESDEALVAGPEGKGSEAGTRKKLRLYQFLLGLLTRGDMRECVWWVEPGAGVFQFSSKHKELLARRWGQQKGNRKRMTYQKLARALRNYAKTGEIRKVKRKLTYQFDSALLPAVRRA
ETV5, sequence (P41161 whole entry): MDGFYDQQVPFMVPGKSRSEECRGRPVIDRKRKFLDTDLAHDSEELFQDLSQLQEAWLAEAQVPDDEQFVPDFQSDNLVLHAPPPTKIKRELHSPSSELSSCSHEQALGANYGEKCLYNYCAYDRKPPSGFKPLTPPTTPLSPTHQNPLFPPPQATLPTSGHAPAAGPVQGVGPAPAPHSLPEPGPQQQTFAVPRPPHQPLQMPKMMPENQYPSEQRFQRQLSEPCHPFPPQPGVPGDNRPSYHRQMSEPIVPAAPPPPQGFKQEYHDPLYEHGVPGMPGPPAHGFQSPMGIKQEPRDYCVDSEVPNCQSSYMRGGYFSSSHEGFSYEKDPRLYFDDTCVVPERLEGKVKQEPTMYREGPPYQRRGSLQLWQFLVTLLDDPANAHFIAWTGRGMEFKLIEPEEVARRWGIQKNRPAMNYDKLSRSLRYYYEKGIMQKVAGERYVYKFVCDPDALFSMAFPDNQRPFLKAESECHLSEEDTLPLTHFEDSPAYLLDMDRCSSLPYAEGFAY
CRX, sequence (O43186 whole entry): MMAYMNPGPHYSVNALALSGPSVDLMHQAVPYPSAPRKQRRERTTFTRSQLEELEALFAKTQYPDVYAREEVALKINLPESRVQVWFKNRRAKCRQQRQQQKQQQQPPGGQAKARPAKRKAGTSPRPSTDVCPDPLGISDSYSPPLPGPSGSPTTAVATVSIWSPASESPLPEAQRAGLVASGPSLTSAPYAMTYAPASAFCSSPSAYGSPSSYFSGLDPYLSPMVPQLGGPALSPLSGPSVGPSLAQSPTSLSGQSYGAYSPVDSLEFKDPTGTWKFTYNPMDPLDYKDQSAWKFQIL
ELF1, sequence (P32519 whole entry): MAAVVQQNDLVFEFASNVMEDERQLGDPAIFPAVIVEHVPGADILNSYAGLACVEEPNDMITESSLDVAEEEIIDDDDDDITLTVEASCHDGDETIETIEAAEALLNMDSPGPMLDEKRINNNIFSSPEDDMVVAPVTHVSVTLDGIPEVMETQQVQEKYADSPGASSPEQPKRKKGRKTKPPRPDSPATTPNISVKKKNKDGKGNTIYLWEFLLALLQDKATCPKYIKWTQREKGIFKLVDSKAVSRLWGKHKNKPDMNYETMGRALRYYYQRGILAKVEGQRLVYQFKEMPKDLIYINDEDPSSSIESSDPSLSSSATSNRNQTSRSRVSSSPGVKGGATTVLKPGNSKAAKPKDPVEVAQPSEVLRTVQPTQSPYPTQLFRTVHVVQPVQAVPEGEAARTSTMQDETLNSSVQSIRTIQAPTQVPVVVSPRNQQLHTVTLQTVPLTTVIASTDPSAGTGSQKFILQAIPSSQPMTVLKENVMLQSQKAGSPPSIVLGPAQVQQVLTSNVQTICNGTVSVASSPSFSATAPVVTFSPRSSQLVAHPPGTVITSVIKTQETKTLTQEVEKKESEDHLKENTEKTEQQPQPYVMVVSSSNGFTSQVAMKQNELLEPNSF

In the case of ATTAAC, the binding signal with FLI1 was 1.29 fold enrichment (6-mer frequency, TF over GST control); in the experiment with ELK1, 1.16 fold enrichment (6-mer frequency, TF over GST control); in the experiment with GABPA it was 1.22 fold enrichment (6-mer frequency, TF over GST control); in the experiment with ERG, 1.21 fold enrichment (6-mer frequency, TF over GST control); in the experiment with ELF1, 1.32 fold enrichment (6-mer frequency, TF over GST control); with EHF it was 1.16 fold enrichment (6-mer frequency, TF over GST control). Besides, the binding signal with SPI1 is 1.18 fold enrichment (6-mer frequency, TF over GST control); with SPIB, 1.24 fold enrichment (6-mer frequency, TF over GST control); with ELK3 it was 1.26 fold enrichment (6-mer frequency, TF over GST control); with FEV it was 1.27 fold enrichment (6-mer frequency, TF over GST control); with ETV5 it was 1.27 fold enrichment (6-mer frequency, TF over GST control); with HSF1, 2.07 fold enrichment (6-mer frequency, TF over GST control). Besides, the binding signal was 1.3 fold enrichment (6-mer frequency, TF over GST control) with SPIC; 1.3 fold enrichment (6-mer frequency, TF over GST control) in the experiment with ELF4; 1.25 fold enrichment (6-mer frequency, TF over GST control) with ELK4; 1.21 fold enrichment (6-mer frequency, TF over GST control) in the experiment with ETV2; 1.29 fold enrichment (6-mer frequency, TF over GST control) with ELF3; 3.36 fold enrichment (6-mer frequency, TF over GST control) with CRX. The binding signal with ETV1 was 1.27 fold enrichment (6-mer frequency, TF over GST control).
